# Source: PubChem BioAssay (National Center for Advancing Translational Sciences (NCATS))
# A selection: hits, their analogues and other compounds. The true share with any hit is near 3.8%.
# PLK1 PBD inh: PLK1 (human) polo-box domain binding inhibition; P53350; Plk1 PBD binding of FITC phosphopeptide, fluorescence polarization; Potency, µM, inactives show max response, negative = inhibition, most hits filed as inhibitors; hit rate 2.8% among 360,000; also: potency is read from the fitted curve at half-maximal effect; series mostly up to about 57 µM; % is scaled to controls: 0 for no effect and ±100 for the full control effect; nearly all actives have a fitted effect of over 65% in size
# VDR inhibitor: vitamin D3 receptor (human) inhibition. P11473. VDR-SRC2-3 peptide fluorescence polarization, 2 h. Potency, µM, for inactives: max response, negative = inhibition, most hits filed as inhibitors. hit rate 0.93% among 400,000; also: potency is read from the fitted curve at half-maximal effect; % is scaled to controls: 0 for no effect and ±100 for the full control effect
#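 Inhibition of the VDR/SRC2-3 peptide interaction is quantified by fluorescence polarization. Compounds (23 nl, pintool) incubate with the reagents for 2 hours at ambient room temperature.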
# hERG WT inh: blocks the wildtype human KCNH2 potassium channel; U2OS, BacMam KCNH2, thallium flux FluxOr; stronger effect = lower value; activity change, % at 1.84 µM; hit rate 0.37% among 340,000;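 active = maximum activity change below -70%; inconclusive = maximum activity change between -70% and -50%; inactive = maximum activity change above -50%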; also: % is scaled to controls: 0 for no effect and ±100 for the full control effect
#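 U2OS cells transduced with wild-type KCNH2 virus are loaded with FluxOr dye for 45 min, and thallium flux is measured in kinetic reads before and after stimulation buffer. Rate constants are normalized to DMSO controls.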
# KCNH2 3.1 block: blocks the human KCNH2 3.1 channel isoform; hit rate 0.95% among 340,000; activity change, % (tested at about 1.8 µM); U2OS KCNH2 3.1, thallium flux FluxOr; stronger effect = lower value;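 active = maximum activity change below -70%; inconclusive = maximum activity change from -70% to -50%; inactive = maximum activity change above -50%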;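 also: thallium influx rate constant from kinetic fluorescence after stimulation buffer; % is scaled to controls: 0 for no effect and ±100 for the full control effect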
#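 FluxOr-based Tl+ influx in U2OS cells transduced with KCNH2 3.1 virus; rate constants normalized to DMSO controls.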
# MBNL1 CUG block: blocks human MBNL1 binding to CUG repeat RNA; hit rate 0.036% among 280,000; AID 2675; Potency, µM (top dose mostly 57.5 µM), without a hit: at the highest dose activity change, negative = inhibition, hits mostly inhibitors; Q9NR56; TR-FRET MBNL1-His/biotin-(CUG)12 binding, 665/545 ratio; active = well fitted inhibition curve with a large enough effect in the signal ratio, with a control signal flat, not every such curve was filed as active; inconclusive = small, poorly fitted or top-dose-only effect, or effect the other way, or a change in a side signal; inactive = no such curve, though single readings can be large or run the other way; the % refers to the signal ratio; also: potency is read from the fitted curve at half-maximal effect; % is scaled to controls: 0 for no effect and ±100 for the full control effect
# Target sequence (Q9NR56 whole entry, looked up): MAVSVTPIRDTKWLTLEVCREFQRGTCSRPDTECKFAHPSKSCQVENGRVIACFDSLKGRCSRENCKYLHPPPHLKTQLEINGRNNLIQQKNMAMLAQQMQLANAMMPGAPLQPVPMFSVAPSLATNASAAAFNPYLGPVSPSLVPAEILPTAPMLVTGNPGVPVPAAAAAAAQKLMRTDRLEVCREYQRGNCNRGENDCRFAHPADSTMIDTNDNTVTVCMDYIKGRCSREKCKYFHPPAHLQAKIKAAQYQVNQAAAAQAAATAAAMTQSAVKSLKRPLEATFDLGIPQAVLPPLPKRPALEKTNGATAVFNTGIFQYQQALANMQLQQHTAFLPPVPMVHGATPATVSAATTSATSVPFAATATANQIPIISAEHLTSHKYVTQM
#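 MBNL1-His + Biotin-(CUG)12, cpd titration 92 nM–58 uM; Tb anti-His Ab 0.055 ng/ul, SA-XL665 5 nM (final); 60 min RT; ratiometric 665/545 nm, Ex 340 nm; normalized to buffer and full-complex controls.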
# CBFb-RUNX1 inh: blocks binding between human CBF-beta and RUNX1; Q01196+Q13951; AID 1477; AlphaScreen CBFb-His/RUNX1-biotin binding, biochemical; 230,000 tested, under 10 active; Potency, µM (titrated, usually from 59.8 µM), for the others: at the highest dose activity, negative = inhibition, usual class: inhibitors; also: % of control where 0% means no effect
#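 Bead-based AlphaScreen assay; binding partners His-tagged CBF-beta and biotinylated RUNX1 at 30 nM each. Compound exposure 15 min after a 20-min protein preincubation; bead step 90 min; all steps at room temperature.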
# Numbers without * were called inactive; ? = inconclusive; / = not tested or not shown; [ ] = dose if it differs, or a comment. Unless noted, calls follow the shape of the dose curve; as a rule, active = well fitted curve in the direction sought with a large enough effect; inconclusive = small, poorly fitted or top-dose-only effect, or another doubt; inactive = no such curve, though single readings can be large; an effect the other way counts as inactive or inconclusive.
SMILES,PLK1 PBD inh,VDR inhibitor,hERG WT inh,KCNH2 3.1 block,MBNL1 CUG block,CBFb-RUNX1 inh
CO[C@H]1/C=C/O[C@@]2(C)Oc3c(C)c(O)c4c(O)c(c(/C=N\N5CCN(C6CCCC6)CC5)c(O)c4c3C2=O)NC(=O)/C(C)=C\C=C\[C@H](C)[C@H](O)[C@@H](C)[C@@H](O)[C@@H](C)[C@H](OC(C)=O)[C@@H]1C,/,11µM*,/,/,/,/
CCOc1ccccc1NC(=O)c1cc2ccccc2oc1=O,-9%,-8%,-3,9,2%,/
CCOc1ccc(CNC(=O)c2cccn2-c2nnc(N3CCCCC3)s2)cc1OC,/,-6%,/,/,/,/
Cc1ccc(NC(=O)CN2C(=O)S/C(=C\c3cc(Cl)c(OCC(=O)O)c(Cl)c3)C2=O)cc1,24µM*,71µM*,-7,-14,1%,/
CCCOc1ccccc1C(=O)N(Cc1ccco1)C1CCS(=O)(=O)C1 (stereo unspecified),30µM*,-11%,-15,-11,1%,-1%
COc1ccc(N(Cc2cccs2)C(=O)COc2ccc([N+](=O)[O-])cc2)cc1,/,13%,/,/,/,/
Cc1cc(C(=O)Nc2sc(C)c(-c3ccc(F)cc3)c2C(N)=O)no1,-12%,1%,15,-8,13%,-8%
O=C(NCCc1ccccc1)N1c2ccccc2Sc2ccccc21,24µM*,?,-14,3,-4%,7%
Cc1ccc(-c2nnn(CC(=O)Nc3nnc(C(C)C)s3)n2)cc1,27µM*,-7%,-2,0,-6%,-4%
Cc1cc(C)c(Cn2c3ccccc3c3cnn(CC(=O)NCCc4ccccc4)c(=O)c32)c(C)c1,/,13%,/,/,/,/
COc1cc(/C=C2/NC(=O)N(Cc3ccccc3F)C2=O)ccc1O,?,3%,-5,-104*,?,-2%
CCN1CCCC1CN(Cc1cc2ccc(C)cc2[nH]c1=O)C(=S)Nc1ccc(OC)cc1 (stereo unspecified),-7%,-3%,-36,-48,2%,-2%
CCOC(=O)C1(C)NC(c2ccc(N(C)C)cc2)C2C(=O)N(c3ccc(OC)cc3)C(=O)C21 (stereo unspecified),-5%,15%,3,2,3%,4%
Cc1cc(NC(=O)c2ccc([N+](=O)[O-])cc2)no1,21µM*,?,-1,14,?,/
O=C(CCCCCN1C(=O)C2C3C=CC(C3)C2C1=O)Nc1nccs1 (stereo unspecified),2%,-21%,1,-13,4%,-2%
COC(=O)c1ccccc1N=C(SC)N(C)C,30µM*,?,16,24,-10%,0%
COC(=O)COc1ccc(NC(=O)Cn2nc(-c3ccccc3)c3ccccc3c2=O)cc1,27µM*,-28%,2,6,-8%,2%
CSc1ccc(C(=O)C2CCCN(Cc3cccc4nccnc34)C2)cc1 (stereo unspecified),-10%,5%,?,-108*,?,7%
O=S1(=O)CC(O)C(NCc2ccco2)C1 (stereo unspecified),-4%,?,4,8,0%,5%
CCCCNC(=O)c1ccc2nc(-c3cccs3)c(-c3cccs3)nc2c1,/,-21%,/,/,/,/
Fc1cccc(Cc2c(-c3ccco3)nc3c(Cl)cc(C(F)(F)F)cn23)c1,12µM*,/,/,/,/,/
O=C(COc1ccc(F)cc1)Nc1nc(-c2ccccn2)cs1,?,-12%,-2,-5,/,/
O=[N+]([O-])c1ccc(S(=O)(=O)N2CCn3cccc3C2c2ccc(Br)cc2)cc1 (stereo unspecified),/,-5%,/,/,/,/
Cc1ccc(NC(=O)N2CC3CCCN3c3ccccc32)c(C)c1 (stereo unspecified),/,-3%,/,/,/,/
COC(=O)c1ccc(-n2c(C)cc(C(=O)CCl)c2C)cc1,?,79µM*,-11,-6,-4%,-3%
SMILES,PLK1 PBD inh,VDR inhibitor,hERG WT inh,KCNH2 3.1 block,MBNL1 CUG block,CBFb-RUNX1 inh
COC(=O)/C=c1/s/c(=C(/C#N)C(=O)N2CCOCC2)n(-c2ccccc2)c1=O,27µM*,-20%,-20,3,6%,-2%
Cc1cc(NC(=O)/C=C/c2ccccc2)no1,0%,-7%,-1,-7,17%,0%
CC(NC(=O)c1cccnc1)C(c1ccccc1)N1CCN(C)CC1 (stereo unspecified),-1%,9%,-1,-77*,?,5%
CC1=C(C#N)C(C)C2=C(CC(C)(C)CC2=O)N1 (stereo unspecified),30µM*,-4%,6,-5,?,6%
COC(=O)C(C(C)=O)C1c2ccccc2C=C(C)N1C(=O)OC (stereo unspecified),/,/,/,/,/,11%[13.1 µM]
Nc1nonc1-c1nc2ccccc2n1CC(=O)N/N=C/c1ccc(-c2ccccc2C(=O)O)o1,-20%,9%,-2,-21,?,?
COc1cccc(CN2CC(C(=O)NCCOc3cccnc3)CCC2=O)c1 (stereo unspecified),17µM*,-27%,2,0,-2%,/
CCOC(=O)c1c(NC(=O)c2cc(-c3cccc(O)c3)on2)sc(C(C)=O)c1C,-11%,-9%,0,10,-14%,-1%[2.36 µM]
CC1=NN(C(=O)c2c(Br)cnn2C)C(O)(C(F)(F)F)C1 (stereo unspecified),11µM*,-14%,1,1,-11%,0%
COc1ccc(-c2cc(C(=O)OCC(=O)c3cccc(OC)c3)c3cccc(Cl)c3n2)cc1,/,2%,/,/,/,/
Cc1c(NC2=C(Cl)C(=O)N(c3ccccc3)C2=O)c(=O)n(-c2ccccc2)n1C,27µM*,?,-6,9,?,-2%
COc1ccc(CCn2c3c(c(=O)[nH]c2=S)CN(C)CN3)cc1OC,/,-3%,/,/,/,/
COc1cccc(/C=C2\SC(=S)N(C(Cc3ccccc3)C(=O)O)C2=O)c1 (stereo unspecified),34µM*,?,-8,9,1%,-14%
O=C(O)c1cccc(NS(=O)(=O)c2ccc(Oc3ccc(S(=O)(=O)Nc4cccc(C(=O)O)c4)cc3)cc2)c1,-18%,-8%,-144*,1,/,/
COc1cc(NC(=O)CN2CCN(c3ccc(F)cc3)CC2)cc(OC)c1,/,12%,/,/,/,/
COc1cc(CN(C(=O)c2ccc(Cl)cc2)C2CCS(=O)(=O)C2)cc(OC)c1OC (stereo unspecified),/,11%,/,/,/,/
Nc1ccc(N2CCCCC2)c(S(=O)(=O)Nc2ccccc2Cl)c1,27µM*,-14%,-3,-27,-1%,-14%
Cc1ccc2c(c1C)-c1c(ccc(C)c1C)C(=O)C2=O,19µM*,?,-6,1,/,/
C/C(=C\C(=O)c1ccc(C)o1)Nc1ccc2c(c1)OCO2,-5%,6%,-19,?,13%,-15%
CCN(CC)c1ccc2c(-c3ccc(S(=O)(=O)O)cc3S(=O)(=O)[O-])c3ccc(=[N+](CC)CC)cc-3oc2c1,6.7µM*,40µM*,3,-9,?,/
Cc1c(Cl)cccc1NC(=O)CCS(=O)(=O)c1ccc2c(c1)CC(C)N2C(=O)C1CC1 (stereo unspecified),/,22%,/,/,/,/
